Several values for one entry are separate records, joined by “and”; a condition that tells them apart may be missing. Identical values can stand only once. Some structures have more than one record in an assay (separate samples or runs), and their calls can disagree. Activity calls are given as the source filed them. The calls were made as follows: active = hit-call score of the fitted dose curve at least 0.9, where 1 is the maximum; inactive = score below 0.9.

This is an account of results in PubChem BioAssay (EPA / NIEHS).

Read-out in assay [1]: Macrophage colony-stimulating factor (MCSF), CSF1 (gene 1435)
Briefly: BSK_hDFCGF_MCSF: BioMAP Diversity Plus: hDFCGF Assay for Macrophage colony-stimulating factor (MCSF) Biomarker Activity (AID 2283060). The settings on record: primary human foreskin fibroblasts; actives raise or lower the signal. The method in brief: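 Primary human foreskin fibroblasts dosed with chemical; 24 h later, M-CSF quantified by ELISA; curves fitted in both directions vs DMSO negative control.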

Assay [2] is described as follows: BSK_hDFCGF_SRB: Viability Assessment in the BioMAP Diversity Plus: hDFCGF Assay (AID 2283061).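 Also: cells exposed to compound for 24 h before the read.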 The settings on record: primary human foreskin fibroblasts. The method in brief: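 Readout is SRB absorbance at 560 nm, reflecting total protein in parallel cultures of human foreskin fibroblasts harvested 24 h after chemical dosing. Activity was fitted bidirectionally relative to DMSO.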

Read-out in assay [3]: TIMP metallopeptidase inhibitor 1 (TIMP1), TIMP1 (gene 7076)
Briefly: BSK_hDFCGF_TIMP1: BioMAP Diversity Plus: hDFCGF Assay for TIMP metallopeptidase inhibitor 1 (TIMP1) Biomarker Activity (AID 2283062). The settings on record: primary human foreskin fibroblasts; actives raise or lower the signal. The method in brief: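 Human skin fibroblasts (primary), hDFCGF system; compound exposure 24 h; TIMP-1 by ELISA; bidirectional fit vs DMSO negative control; overt cytotoxicity by SRB in parallel wells.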

Read-out in assay [4]: Monokine induced gamma interferon (MIG), CXCL9 (gene 4283)
Briefly: BSK_hDFCGF_MIG: BioMAP Diversity Plus: hDFCGF Assay for Monokine induced gamma interferon (MIG) Biomarker Activity (AID 2283063). The settings on record: primary human foreskin fibroblasts; actives raise or lower the signal. An outline of the steps: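 Chemicals were added to primary human foreskin fibroblast cultures, which were sampled 24 h later. MIG levels were then quantified by ELISA and responses fitted in both directions relative to DMSO.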

Read-out in assay [5]: Matrix Metallopeptidase 1 (MMP1), MMP1 (gene 4312)
Briefly: BSK_hDFCGF_MMP1: BioMAP Diversity Plus: hDFCGF Assay for Matrix Metallopeptidase 1 (MMP1) Biomarker Activity (AID 2283064). The settings on record: primary human foreskin fibroblasts; actives raise or lower the signal. The method in brief: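 Human foreskin fibroblasts exposed to chemical for 24 h; MMP1 detected by ELISA, with DMSO as baseline for bidirectional fitting.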

Read-out in assay [6]: Vascular cell adhesion molecule 1 (VCAM1), VCAM1 (gene 7412)
Briefly: BSK_hDFCGF_VCAM1: BioMAP Diversity Plus: hDFCGF Assay for Vascular cell adhesion molecule 1 (VCAM1) Biomarker Activity (AID 2283065).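 As to AC50: VCAM-1 protein level quantified by ELISA after 24 h chemical exposure.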 The settings on record: primary human foreskin fibroblasts; actives raise or lower the signal. An outline of the steps: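 Human foreskin fibroblast primary cells, chemical exposure 24 h; VCAM-1 by ELISA; bidirectional fit, DMSO = negative control/baseline.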

Read-out in assay [7]: Plasminogen activator inhibitor-1 (PAI1), SERPINE1 (gene 5054)
Briefly: BSK_hDFCGF_PAI1: BioMAP Diversity Plus: hDFCGF Assay for Plasminogen activator inhibitor-1 (PAI1) Biomarker Activity (AID 2283066). The settings on record: primary human foreskin fibroblasts; actives raise or lower the signal. The method in brief:
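Fibroblasts from human foreskin were treated with test chemical. After 24 h, PAI-1 was measured by ELISA. Activity was fitted in both directions relative to DMSO.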

Read-out in assay [8]: Intercellular Adhesion Molecule 1 (ICAM1), ICAM1 (gene 3383)
Briefly: BSK_KF3CT_ICAM1: BioMAP Diversity Plus: KF3CT Assay for Intercellular Adhesion Molecule 1 (ICAM1) Biomarker Activity (AID 2283067). The settings on record: primary human keratinocytes with fibroblasts; actives raise or lower the signal. An outline of the steps: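 ICAM-1 levels are measured by ELISA 24 h after dosing a primary human co-culture of keratinocytes and foreskin fibroblasts. Activity in either direction is fitted relative to DMSO vehicle.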

Read-out in assay [9]: Interferon-gamma inducible Protein 10 (IP10), CXCL10 (gene 3627)
Briefly: BSK_KF3CT_IP10: BioMAP Diversity Plus: KF3CT Assay for Interferon-gamma inducible Protein 10 (IP10) Biomarker Activity (AID 2283068). The settings on record: primary human keratinocytes with fibroblasts; actives raise or lower the signal. The method in brief:
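ELISA read-out of IP-10 after 24 h chemical dosing of human skin primary co-culture (keratinocytes, foreskin fibroblasts). Gain or loss of signal relative to DMSO, bidirectional curve fit.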

The nature of assay [10]: BSK_KF3CT_SRB: Viability Assessment in the BioMAP Diversity Plus: KF3CT Assay (AID 2283069).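 Also: read 24 h after compound addition; fitted for both signal gain and loss against DMSO baseline.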 The settings on record: primary human keratinocytes with fibroblasts. The method in brief:
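Overt cytotoxicity is assessed as total protein by sulforhodamine B staining in parallel human skin co-cultures at 24 h after dosing. DMSO serves as negative control and baseline.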

Read-out in assay [11]: Interleukin-1 alpha (IL1a), IL1A (gene 3552)
Briefly: BSK_KF3CT_IL1a: BioMAP Diversity Plus: KF3CT Assay for Interleukin-1 alpha (IL1a) Biomarker Activity (AID 2283070). The settings on record: primary human keratinocytes with fibroblasts; actives raise or lower the signal. The method in brief:
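Readout is IL-1a level by ELISA, compared bidirectionally with DMSO as baseline. Cells: human keratinocytes co-cultured with foreskin fibroblasts, harvested 24 h post-dose.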

Read-out in assay [12]: TIMP metallopeptidase inhibitor 2 (TIMP2), TIMP2 (gene 7077)
Description: BSK_KF3CT_TIMP2: BioMAP Diversity Plus: KF3CT Assay for TIMP metallopeptidase inhibitor 2 (TIMP2) Biomarker Activity (AID 2283071). The settings on record: primary human keratinocytes with fibroblasts; actives raise or lower the signal. An outline of the steps:
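Chemicals were dosed onto human skin primary co-cultures of keratinocytes and foreskin fibroblasts, and TIMP-2 was measured by ELISA after 24 hours. Activity in either direction was fitted relative to DMSO.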

Read-out in assay [13]: Transforming growth factor beta 1 (TGFb1), TGFB1 (gene 7040)
Description: BSK_KF3CT_TGFb1: BioMAP Diversity Plus: KF3CT Assay for Transforming growth factor beta 1 (TGFb1) Biomarker Activity (AID 2283072). The settings on record: primary human keratinocytes with fibroblasts; actives raise or lower the signal. An outline of the steps:
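KF3CT co-culture (keratinocytes + fibroblasts), 24 h exposure → TGF-b1 ELISA → bidirectional fit, DMSO = baseline. Parallel SRB total-protein staining (0.1% SRB, 10% TCA fixation, 560 nm) for cytotoxicity.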

Read-out in assay [14]: C-C motif chemokine 2 (Homo sapiens) (UniProt P13500)
Briefly: BSK_KF3CT_MCP1: BioMAP Diversity Plus: KF3CT Assay for Monocyte Chemoattractant Protein 1 (MCP1/CCL2) Biomarker Activity (AID 2283073). The settings on record: primary human keratinocytes with fibroblasts; actives raise or lower the signal. The method in brief:
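ELISA readout of MCP-1 after 24 h chemical dosing of a human skin primary co-culture of keratinocytes and foreskin fibroblasts. Activity was fitted in both directions against DMSO.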

Read-out in assay [15]: urokinase plasminogen activator (uPA), PLAU (gene 5328)
Briefly: BSK_KF3CT_uPA: BioMAP Diversity Plus: KF3CT Assay for urokinase plasminogen activator (uPA) Biomarker Activity (AID 2283075). The settings on record: primary human keratinocytes with fibroblasts; actives raise or lower the signal. The method in brief: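 Values derive from bidirectional fitting against DMSO controls. Keratinocyte/foreskin fibroblast co-cultures received chemical; 24 h later uPA was detected by ELISA, with SRB total-protein staining in parallel wells for overt cytotoxicity.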

Read-out in a further assay: CD40, CD40 (gene 958)
Description: BSK_LPS_CD40: BioMAP Diversity Plus: LPS Assay for CD40 Biomarker Activity (AID 2283076). The settings on record: primary human HUVEC with PBMC; actives raise or lower the signal. The method in brief: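 Cells were dosed, incubated 24 h, then assayed for CD40 by ELISA. Gain or loss of signal was analysed relative to DMSO controls. The culture paired human umbilical vein endothelium with peripheral blood mononuclear cells.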

Read-out in assay [16]: E-selectin (Homo sapiens) (UniProt P16581)
Description: BSK_LPS_Eselectin: BioMAP Diversity Plus: LPS Assay for Eselectin Biomarker Activity (AID 2283077). The settings on record: primary human HUVEC with PBMC; actives raise or lower the signal. The method in brief: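 Primary human vascular co-culture (endothelium plus PBMC) was dosed with chemical, then E-selectin quantified by ELISA at 24 h. Endpoint values derive from bidirectional curve fitting relative to DMSO.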

Read-out in assay [17]: Interleukin-8 (IL8), CXCL8 (gene 3576)
Briefly: BSK_LPS_IL8: BioMAP Diversity Plus: LPS Assay for Interleukin-8 (IL8) Biomarker Activity (AID 2283078). The settings on record: primary human HUVEC with PBMC; actives raise or lower the signal. The method in brief: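 Readout is IL-8 by ELISA, taken 24 h after compounds were added to LPS-stimulated endothelial/PBMC co-cultures. Both increases and decreases relative to DMSO control were scored through bidirectional fitting.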

Assay [18] in a line: BSK_LPS_SRB: Viability Assessment in the BioMAP Diversity Plus: LPS Assay (AID 2283079).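 Also: total protein by sulforhodamine B absorbance as a cytotoxicity measure; measured one day after compound addition; fitted in both directions against DMSO so loss or gain of signal counts.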 The settings on record: primary human HUVEC with PBMC. An outline of the steps:
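Readout is SRB absorbance at 560 nm (0.1% stain, TCA-fixed parallel cultures) as a total-protein cytotoxicity measure. Cells: primary human umbilical vein endothelium plus peripheral blood mononuclear cells, 24 h after chemical exposure; DMSO served as baseline.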

Chain of E-selectin (Homo sapiens) (P16581 whole entry, looked up): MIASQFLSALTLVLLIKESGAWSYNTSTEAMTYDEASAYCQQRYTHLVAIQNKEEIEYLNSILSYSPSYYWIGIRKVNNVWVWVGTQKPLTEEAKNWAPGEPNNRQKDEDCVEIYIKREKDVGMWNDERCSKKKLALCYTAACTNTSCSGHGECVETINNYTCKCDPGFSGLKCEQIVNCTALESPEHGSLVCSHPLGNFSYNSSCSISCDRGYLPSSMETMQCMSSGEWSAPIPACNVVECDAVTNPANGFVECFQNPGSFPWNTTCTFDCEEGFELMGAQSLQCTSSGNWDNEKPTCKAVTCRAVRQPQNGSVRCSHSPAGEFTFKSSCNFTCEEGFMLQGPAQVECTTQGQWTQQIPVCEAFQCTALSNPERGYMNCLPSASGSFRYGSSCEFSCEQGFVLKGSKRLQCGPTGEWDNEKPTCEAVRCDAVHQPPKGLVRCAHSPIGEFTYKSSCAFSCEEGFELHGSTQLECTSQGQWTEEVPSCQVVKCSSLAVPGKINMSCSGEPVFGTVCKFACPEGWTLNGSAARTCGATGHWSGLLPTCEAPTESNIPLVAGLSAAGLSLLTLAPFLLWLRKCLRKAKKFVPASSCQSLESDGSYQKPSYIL

`COCN(COC)c1nc(N(COC)COC)nc(N(COC)COC)n1`: the result in [1], in assay [2], in [3], in [4], in assay [5] and in assay [6] was inactive. Further, the outcome in assay [7], in assay [8], in [9], in assay [10], in [11] and in assay [12] was inactive. Besides, the outcome in assay [13] is “inactive”; in assay [14], “inactive”; in assay [15], “inactive”; with CD40, CD40 (gene 958), “inactive”; in assay [16], “inactive”; in assay [17] it was “inactive”. Moreover, in [18], the outcome was inactive.
In the case of `Oc1c(Cl)cc(Cl)cc1Sc1cc(Cl)cc(Cl)c1O`, the AC50 (commonly the midpoint of the concentration-response curve, whichever way the signal moves) is 1.46 µM (active) and 1.59 µM (active) in assay [1]; 1.67 µM (active) and 1.78 µM (active) in assay [2]; 2.06 µM (active) and 1.74 µM (active) in assay [3]; 2.22 µM (active) in [4]; 2.14 µM (active) and 2.37 µM (active) in assay [5]; 1.43 µM (active) and 1.52 µM (active) in [6]. The AC50 was 1.23 µM (active) and 1.32 µM (active) in assay [7]; 3.11 µM (active) and 3.28 µM (active) in assay [8]; 2.75 µM (active) and 2.98 µM (active) in [9]; 2.22 µM (active) and 2.17 µM (active) in [11]; 1.96 µM (active) and 2.15 µM (active) in assay [12]; 2.23 µM (active) and 2.57 µM (active) in [14]. For the same molecule, the AC50 in assay [15] is 3.48 µM (active) and 3.57 µM (active); with CD40, CD40 (gene 958), 14.2 µM (active); in assay [16] it was 35.1 µM (active) and 31.9 µM (active); in assay [17] it was 36.5 µM (active) and 33.4 µM (active); in [18], 20 µM (active) and 6.67 µM (active). Also, in assay [10], the outcome was inactive.
`CCCCCCCCCCCC`: the AC50 in assay [1] was 9.32 µM (active) and 10.2 µM (active); in assay [2], 8.02 µM (active) and 11.1 µM (active); in assay [3], 7.88 µM (active) and 9.41 µM (active); in [4], 11.6 µM (active) and 10.2 µM (active); in [5], 5.36 µM (active) and 7.16 µM (active); in assay [6], 8.36 µM (active) and 7.77 µM (active). The AC50 in [7] is 11.2 µM (active) and 10.6 µM (active); in assay [8] it was 15.2 µM (active) and 15.8 µM (active); in assay [9], 11.1 µM (active) and 10.1 µM (active); in [11], 11.4 µM (active) and 12.2 µM (active); in assay [12], 7.91 µM (active) and 9.05 µM (active); in assay [14], 6.76 µM (active) and 8.48 µM (active). Moreover, the AC50 in assay [15] was 11.1 µM (active); with CD40, CD40 (gene 958) it was 20 µM (active); in assay [16], 30.5 µM (active) and 32.7 µM (active); in [17], 33.1 µM (active) and 30.7 µM (active). The outcome in assay [10] is “inactive”; with CD40, CD40 (gene 958), “inactive”; in [18], “inactive”.
